From PubChem BioAssay (NCATS)
Where “and” joins values, the source holds several entries; their conditions need not be identical. Identical values can stand only once. Records with an inconclusive call do not appear. Calls of active or inactive are those of the source. Unless noted, calls come from the whole dose curve; as a rule, active = well fitted curve in the direction sought with a large enough effect; inconclusive = small, poorly fitted or top-dose-only effect, or another doubt; inactive = no such curve, though single readings can be large; an effect the other way counts as inactive or inconclusive.

Legend:
[1] = HPAF-II 24hr Apoptosis Induction qHTS against the NCATS CANVASS Library (AID 1347356); note: 0% is about no effect
Summary of the method: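 500 HPAF-II cells/well; compounds in 11-pnt qHTS; 24 h, 37 C/5% CO2; Caspase-Glo 3/7 added, 15 min RT dark; luminescence read. Doxorubicin control.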

[2] = HEK293 18hr Apoptosis Induction qHTS against the NCATS CANVASS Library (AID 1347357); note: 0% is about no effect
Summary of the method: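 Caspase-Glo 3/7 luminescence (15 min, room temperature) measured apoptosis after an 18-hour, 37 degrees C exposure of HEK293 cells (500 cells/well) to compounds in 11 points.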

[3] = HPAF-II 12hr Apoptosis Induction qHTS against the NCATS CANVASS Library (AID 1347358); note: 0% is about no effect
Summary of the method: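 Caspase-Glo 3/7 luminescence (DEVD substrate) reports caspase activity in HPAF-II cells after 12 h compound treatment at 37 degrees C. Compounds were tested in an 11-point series. Doxorubicin served as control.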

[4] = HPAF-II 18hr Apoptosis Induction qHTS against the NCATS CANVASS Library (AID 1347360); note: 0% is about no effect
Summary of the method: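 Caspase-3/7 activation was measured with luminescent Caspase-Glo 3/7 reagent (15 min, RT) in HPAF-II cancer cells (500 cells/well). Before detection, cells had been treated for 18 h at 37 C with compounds (11 points).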

[5] = HEK293 12hr Apoptosis Induction qHTS against the NCATS CANVASS Library (AID 1347361); note: 0% is about no effect
Summary of the method: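 HEK293 cells (500/well, DMEM + 10% FBS) were exposed to natural products across an 11-point series for 12 hours at 37 degrees C. Caspase-3/7 activity was then measured with DEVD luciferase luminescence after 15 min at room temperature.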

[6] = qHTS for ATAD5 Agonist screened against the NCATS CANVASS Library (AID 1347367);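 note: luciferase reporter driven by ATAD5 which rises upon DNA damage; 0% is about no effect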
Summary of the method: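 Genotoxicity via ATAD5-luciferase luminescence after 16 h compound exposure (11-point series) at 37C in HEK293T-ATAD5 cells. CellTiter-Fluor viability read precedes the luminescence read; MMS serves as positive control.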

[7] = MCF7 Cancer Cell Toxicity qHTS against the NCATS CANVASS Library (AID 1347369)
Summary of the method: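 Cytotoxicity was measured as CellTiterGlo luminescence (ATP) after 72 h at 37 °C. The cells were MCF7 at 500 per well, with an 11-point compound concentration series.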

[8] = 10-beta competent E. coli microbial cell viability qHTS against the NCATS CANVASS Library (AID 1347376); note: 0% is about no effect
Summary of the method: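 Luminescence from BacTiter-Glo ATP detection served as the viability read-out; bacteria (0.2 OD) had been incubated overnight at 37C with pin-transferred compounds at 11 concentrations.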

[9] = DH5-alpha competent E. coli microbial cell viability qHTS against the NCATS CANVASS Library (AID 1347377); conditions: outcome: dose series up to 46.1 µM unless noted
Summary of the method: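 Luminescent ATP read-out (BacTiter-Glo, 20 min RT) after overnight 37C culture of DH5-alpha E. coli with compounds; daunomycin control at 0.2 nM–9.2 uM final.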

[10] = qHTS for H2AX Agonists against the NCATS CANVASS Library (AID 1347378); note: 0% is about no effect
Summary of the method: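 Phospho-H2AX (S139) in CHO-K1 lysates measured by HTRF, reported as 665/615 nm emission ratio after 24 hr antibody incubation at room temperature. Cells were first treated with a compound series for 3 hr at 37C (0.76% DMSO final).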

[11] = Inflammasome Signaling qHTS Counterscreen: IL-1-beta AlphaLISA counterscreen against the NCATS CANVASS Library (AID 1347381);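 note: cell-free check with purified IL-1β in medium and no THP-1 cells; 0% is about no effect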
Summary of the method: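 Here, no cellular stimulation occurs; compounds in an 11-point series meet 4 pg purified IL-1-beta directly. Bead-based AlphaLISA detection follows (1 h acceptor/antibody, then 30 min donor, dark, room temperature), with excitation at 680 nm.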

[12] = Redox Reaction Profiling qHTS: Assay Interference Panel against the NCATS CANVASS Library (AID 1347401); note: potency is the fitted concentration of half-maximal effect
Summary of the method: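 Fluorescence read-out (525 nm excitation, 598 nm emission) at time zero and after 15 min in the dark tracked resorufin formation. Mix: 5 uM resazurin, 200 uM DTT, HEPES pH 7.3 buffer with NaCl.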

[13] = biological target: Luciferin 4-monooxygenase (Photinus pyralis) (UniProt P08659); test: Firefly luciferase counterscreen qHTS: Assay Interference Panel against the NCATS CANVASS Library (AID 1347363); note: 0% is about no effect
Summary of the method: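 Purified P. pyralis luciferase (0.04 ug/mL, 4x reagent) added to Tris-acetate buffer with 0.013 mM D-luciferin, 0.013 mM ATP and 13.3 mM Mg-acetate; compounds preincubated 15 min, then luminescence read after 5 min, RT.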

[14] = biological target: Glutathione peroxidase 1 (Homo sapiens) (UniProt P07203); test: Primary qHTS Assay for Inhibitors of Recombinant Selenoprotein Glutathione Peroxidase 1 (GPX1) (AID 1845191); note: nearly all actives have a fitted effect of over 65% in size
Summary of the method: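 GR-coupled readout: NADPH consumption tracked by fluorescence, ex 340/em 450 nm, at t=0 and after 15 min at RT. Final mix 10 nM GPX1, 1 mM GSH, 0.5 mM CHP, 0.5 mM NADPH, 100 nM GR, 0.01% BSA, following 30 min enzyme–compound preincubation.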

[15] = qHTS to identify inhibitors of the type 1 interferon - major histocompatibility complex class I in skeletal muscle: primary screen against the NCATS Mechanism Interrogation Plate v5.0 (MIPE) Libary (AID 1347411); note: nearly all actives have a fitted effect of over 65% in size; note: potency is the fitted concentration of half-maximal effect;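 for activity change, negative = inhibition: plate controls were vehicle for no effect and reference inhibitor for full effect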
Summary of the method: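 HLA-B HiBit myoblasts, dexamethasone-free medium + 4 ng/ml IFN-b, 24 h compound, 11-pt 1:3 from 46 uM final. Readout: Nano-Glo HiBiT lytic luminescence after 10 min lysis, RT.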

[16] = Primary qHTS for inhibitors of nuclear receptor binding SET domain protein 2 (NSD2) in an isogenic RCH-ACV NSD2 p.E1099K mutant (9B) (AID 1645876); note: potency is the fitted concentration of half-maximal effect; nearly all actives have a fitted effect of over 70% in size
[17] = Primary qHTS for inhibitors of nuclear receptor binding SET domain protein 2 (NSD2) in an RCH-ACV wild type WT cells (2C) (AID 1645877); note: potency is the fitted concentration of half-maximal effect; nearly all actives have a fitted effect of over 70% in size
[18] = biological target: Phospholipid hydroperoxide glutathione peroxidase GPX4 (Homo sapiens) (UniProt P36969); test: Primary qHTS Assay for Inhibitors of Recombinant Selenoprotein Glutathione Peroxidase 4 (GPX4) (AID 1845192); conditions: outcome: dose series up to 50 µM unless noted; note: nearly all actives have a fitted effect of over 65% in size; note: potency is the fitted concentration of half-maximal effect; for activity change, negative = inhibition: % is set by controls: 0 for no effect and ±100 for the full control effect
Summary of the method: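 Steps: GPX4 plus compound, 30 min RT; add GR/GSH/NADPH master mix; start with cumene hydroperoxide; read 340/450 nm fluorescence at 0 and 15 min. Finals were 200 nM GPX4, 1 mM GSH, 0.5 mM CHP, 0.5 mM NADPH, 100 nM GR.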

[19] = qHTS drug screen for cell cycle checkpoint inhibitors in PARPi-resistant BRCA-mutant ovarian cancer cell lines. (AID 1963452; calls by dose curve; note: potency is the fitted concentration of half-maximal effect); conditions: PEO1/OlaR viability, CellTiter-Glo luminescence, 96 h; for Z-AUC: stronger effect = lower value
Summary of the method: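 PEO1, PEO4 and PEO1/OlaR ovarian cancer cells, 600 per well, exposed 96 h at 37C to a dilution series. Viability read by CellTiter-Glo luminescence, normalized to DMSO and empty wells; activity summarized as Z-AUC.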

[20] = qHTS assay to identify inhibitors of the type 1 interferon - major histocompatibility complex class I in skeletal muscle: Counter screen cell viability and HiBit confirmation (AID 1347412); conditions: iHSKM muscle cells + IFN-b, HiBiT or CellTiter-Glo, 24 h; for activity change, negative = inhibition: at 45.9 µM (top of the series); note: potency is the fitted concentration of half-maximal effect; for activity change, negative = inhibition: % is set by controls: 0 for no effect and ±100 for the full control effect; for all read-outs here: nearly all actives have a fitted effect of over 60% in size
Summary of the method: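 After 24 h with human IFN-beta (4 ng/ml) and compound titrations (top 46 uM final, 1:3, 12 points), HLA-B HiBit myoblasts were lysed for either Nano-Glo HiBiT luminescence or CellTiter Glo viability on paired plates.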

[21] = measured here: PEO1 parental Z-AUC

Chain of Phospholipid hydroperoxide glutathione peroxidase GPX4 (Homo sapiens) (P36969 whole entry, looked up): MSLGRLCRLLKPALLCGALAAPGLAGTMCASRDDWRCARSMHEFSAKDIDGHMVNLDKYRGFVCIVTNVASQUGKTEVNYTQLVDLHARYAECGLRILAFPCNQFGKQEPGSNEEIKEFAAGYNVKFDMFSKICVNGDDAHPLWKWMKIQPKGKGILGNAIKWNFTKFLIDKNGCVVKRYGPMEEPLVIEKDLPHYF
Chain of Glutathione peroxidase 1 (Homo sapiens) (P07203 whole entry, looked up): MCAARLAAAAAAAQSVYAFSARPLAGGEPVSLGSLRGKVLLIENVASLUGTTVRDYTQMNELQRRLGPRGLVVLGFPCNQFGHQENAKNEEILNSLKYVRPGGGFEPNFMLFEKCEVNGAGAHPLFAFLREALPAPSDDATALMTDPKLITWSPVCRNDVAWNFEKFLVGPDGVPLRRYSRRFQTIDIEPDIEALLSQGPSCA
Chain of Luciferin 4-monooxygenase (Photinus pyralis) (P08659 whole entry, looked up): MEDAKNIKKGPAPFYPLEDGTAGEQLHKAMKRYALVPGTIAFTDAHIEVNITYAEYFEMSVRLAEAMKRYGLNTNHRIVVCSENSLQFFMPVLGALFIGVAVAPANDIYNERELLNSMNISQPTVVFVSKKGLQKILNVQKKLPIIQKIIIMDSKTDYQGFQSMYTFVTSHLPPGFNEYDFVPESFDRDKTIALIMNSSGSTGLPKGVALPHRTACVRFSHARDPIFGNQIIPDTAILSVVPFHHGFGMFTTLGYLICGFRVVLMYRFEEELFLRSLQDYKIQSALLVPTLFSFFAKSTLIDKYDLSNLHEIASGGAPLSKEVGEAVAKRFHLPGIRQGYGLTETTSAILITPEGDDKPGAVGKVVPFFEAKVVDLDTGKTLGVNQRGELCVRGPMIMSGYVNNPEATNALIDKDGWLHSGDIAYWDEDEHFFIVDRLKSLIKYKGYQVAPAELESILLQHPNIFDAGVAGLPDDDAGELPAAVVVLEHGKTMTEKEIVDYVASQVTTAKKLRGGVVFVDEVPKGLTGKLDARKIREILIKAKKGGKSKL

C/C(=C\[C@H](C)C(=O)/C=C/CC1CC(=O)NC(=O)C1)[C@@H]1OC(=O)CCCC/C=C/[C@H](O)[C@@H](O)[C@@H]1C
inactive: outcome [1] | Potency [2] | Potency [3] | Potency [4] | outcome [5] | Potency [6] | Potency [7] | outcome [8] | outcome [9] | Potency [10] | outcome [11]
active: Potency [12] 24100 nM

O[C@H]1C=C2[C@H]3CN(Cc4cc5c(cc43)OCO5)[C@H]2C[C@@H]1O
inactive: outcome [1] | Potency [2] | Potency [3] | Potency [4] | outcome [5] | Potency [13] | Potency [6] | Potency [7] | outcome [8] | outcome [9] | Potency [10] | outcome [11] | Potency [12]

CN1CCc2cc3c(c4c2C1(C)C(=O)c1cc(O)ccc1-4)OCO3 (configuration not stated)
inactive: outcome [1] | Potency [2] | Potency [3] | Potency [4] | outcome [5] | Potency [13] | Potency [6] | outcome [8] | outcome [9] | Potency [10] | outcome [11] | Potency [12]

C/C=C/c1cc2c(c(=O)o1)C(=O)[C@@H](O)[C@H](C)O2
inactive: outcome [1] | Potency [3] | Potency [4] | Potency [13] | Potency [6] | Potency [7] | outcome [8] | outcome [9] | outcome [11] | Potency [12]

C/C(=C\[C@@H](C)CC/C=C/CC/C=C/C(=O)O)[C@H](O)[C@H](C)C(=O)CCCC1CC(=O)NC(=O)C1
inactive: outcome [1] | Potency [2] | Potency [3] | Potency [4] | outcome [5] | Potency [13] | Potency [6] | Potency [7] | outcome [8] | outcome [9] | Potency [10] | outcome [11]

COc1cc2c(cc1OC)[C@@H](c1ccc3c(c1)OCO3)C(C)[C@@H](C)C2=O (some centres not stated)
inactive: outcome [1] | Potency [2] | Potency [3] | Potency [4] | outcome [5] | Potency [13] | Potency [6] | Potency [7] | outcome [8] | outcome [9] | Potency [10] | outcome [11] | Potency [12]

CC1=C(C)C(=O)OC(C(C)C2(O)CCC3C4C5OC5C5(O)CC=CC(=O)C5(C)C4CCC32C)C1 (configuration not stated)
inactive: outcome [1] | Potency [2] | Potency [3] | Potency [4] | outcome [5] | Potency [13] | Potency [6] | Potency [7] | outcome [8] | Potency [10] | outcome [11]

COc1ccc([C@@H]2c3cc4c(cc3C(=O)[C@H](C)C2C)OCO4)cc1OC (some centres not stated)
inactive: outcome [1] | Potency [2] | Potency [3] | Potency [4] | outcome [5] | Potency [13] | Potency [6] | Potency [7] | outcome [8] | outcome [9] | Potency [10] | outcome [11] | Potency [12]

C=C[C@@](C)(O)CC[C@@H]1[C@@]2(C)CCCC(C)(C)[C@@H]2CC[C@@]1(C)O
inactive: outcome [1] | Potency [2] | Potency [3] | Potency [4] | outcome [5] | Potency [13] | Potency [6] | Potency [7] | outcome [8] | Potency [10] | outcome [11] | Potency [12] | Potency [14]

CC(=O)c1ccc2c(c1)c1cc(C(C)=O)ccc1n2CCNC(C)C
inactive: activity change, negative = inhibition ([20]; Viability) -5.98%
active: Potency [15] 1470 nM | Potency [16] 742 nM | Potency [17] 662 nM | Potency [18] 16100 nM | Potency [19] 1550 nM | Potency ([20]; HiBiT) 1110 nM
-1.42: Z-AUC ([19]; measured here: PEO4 Z-AUC)
-1.63: Z-AUC [19, 21]

CN(C)C/C=C/C(=O)Nc1ccc(C(=O)N2CCC[C@@H](Nc3ncc(Cl)c(-c4c[nH]c5ccccc45)n3)C2)cc1
-2.59: Z-AUC [19, 21]
-2.1: Z-AUC ([19]; measured here: PEO4 Z-AUC)
inactive: Potency [18] | Z-AUC [19] -1.88 | activity change, negative = inhibition ([20]; Viability) 26.2%
active: Potency [15] 1470 nM | Potency [16] 166 nM | Potency [17] 132 nM | Potency ([20]; HiBiT) 1110 nM

CN(C)CCN1C(=O)c2cccc3cc(NC(N)=O)cc(c23)C1=O
inactive: Potency [14] | Potency [18] | Z-AUC [19] -0.63 | activity change, negative = inhibition ([20]; Viability) -14%
active: Potency [15] 7390 nM | Potency [16] 2350 nM | Potency [17] 1860 nM | Potency ([20]; HiBiT) 17600 nM
-1.2: Z-AUC [19, 21]
-1.08: Z-AUC ([19]; measured here: PEO4 Z-AUC)

Cc1cc(C)c(CNC(=O)c2cc(-c3ccc(N4CCN(C)CC4)nc3)cc3c2c(C)cn3C(C)C)c(=O)[nH]1
-1.52 and 0.0539: Z-AUC ([19]; measured here: PEO4 Z-AUC)
inactive: Potency [15] | Potency [14] | Z-AUC [19] -1.15 and -0.405 | activity change, negative = inhibition ([20]; HiBiT) 0.953% | activity change, negative = inhibition ([20]; Viability) -10.1%
-1.04 and 0.4: Z-AUC [19, 21]
active: Potency [16] 16.6 µM and 18.6 µM | Potency [17] 20900 nM | Potency [18] 12800 nM
